PubChem BioAssay AID1851 (National Center for Advancing Translational Sciences (NCATS), 2009)
Among all 16,000 compounds or so, about 5,100 (32%) were called active. Inconclusive results (about 25%) are left out. Calls follow the shape of the dose curve; as a rule, active = well fitted curve in the direction sought with a large enough effect; inconclusive = small, poorly fitted or top-dose-only effect, or effect the other way; inactive = no such curve, though single readings can be large or run the other way. Some of the results follow.

target: Cytochrome P450 3A4 (Homo sapiens) (UniProt P08684); test: Cytochrome panel assay with activity outcomes; conditions: recombinant CYP, pro-luciferin dealkylation, luminescence, p450-cyp3a4; series mostly up to 57.1 µM
% is scaled to controls: 0 for no effect and ±100 for the full control effect.

Chain of Cytochrome P450 3A4 (Homo sapiens) (P08684 whole entry, looked up): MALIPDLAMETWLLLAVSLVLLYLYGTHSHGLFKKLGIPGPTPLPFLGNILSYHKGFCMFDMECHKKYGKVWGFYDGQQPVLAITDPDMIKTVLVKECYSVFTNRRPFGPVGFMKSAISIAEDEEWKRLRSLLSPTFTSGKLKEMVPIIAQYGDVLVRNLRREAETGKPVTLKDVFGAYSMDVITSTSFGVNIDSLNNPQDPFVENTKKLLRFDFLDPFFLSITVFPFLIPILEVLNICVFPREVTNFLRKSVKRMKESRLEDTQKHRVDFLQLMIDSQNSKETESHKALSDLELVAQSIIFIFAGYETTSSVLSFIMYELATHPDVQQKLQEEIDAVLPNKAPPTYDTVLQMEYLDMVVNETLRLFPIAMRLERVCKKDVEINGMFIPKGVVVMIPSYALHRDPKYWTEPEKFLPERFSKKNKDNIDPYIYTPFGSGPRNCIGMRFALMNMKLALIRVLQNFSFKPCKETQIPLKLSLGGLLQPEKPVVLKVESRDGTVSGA

Compound | activity, negative = inhibition | AC50
O=C(COc1ccc2ccccc2c1)N1CCN(CC2CC3C=CC2C3)CC1 (configuration not stated) | – | 12.6 µM (active)
CCC(COC(=O)NC)NC(=O)Oc1ccccc1 (configuration not stated) | inactive | –
O=C(O)CNC(=O)[C@@H](CS)Cc1ccccc1 | inactive | –
CCCCCCCCCCCCCC(=O)O[C@H]1[C@@H](C)[C@@]2(O)[C@@H](C=C(CO)C[C@]3(O)C(=O)C(C)=C[C@@H]23)C2C(C)(C)[C@]21OC(C)=O (some centres not stated) | – | 25.1 µM (active)
C[C@@H](COc1ccccc1)N(CCCl)Cc1ccccc1 | inactive | –
CC(=O)OCC1=C(C(=O)[O-])N2C(=O)[C@@H](NC(=O)CCC[C@@H](N)C(=O)[O-])[C@@H]2SC1.[Zn+2] | inactive | –
CC1=C(O)C(=O)[C@H]2O[C@@H]2C1=O | inactive | –
C=C1[C@@H]2C[C@@]3([C@H]1O)[C@H]1C[C@@H]4[C@@]5(C)CC[C@H](O)[C@]4([C@H]1N(CC)C5)[C@H]3C[C@H]2O | inactive | –
C[C@]12CC[C@H](O)C[C@@H]1CC[C@H]1[C@H]2CC[C@]2(C)C(=O)CC[C@@H]12 | inactive | –
CCNC(=O)[C@@H]1O[C@@H](n2cnc3c(N)ncnc32)[C@H](O)[C@H]1O | inactive | –
COc1ccc(C(=O)O[C@H]2CC[C@@]3(C)[C@H]4CC[C@H]5[C@]3(C[C@]3(O)[C@H]6CN7C[C@H](C)CC[C@H]7[C@](C)(O)[C@]6(O)[C@H](O)C[C@]53O)O[C@]24O)cc1OC | -3.45% [at 11.4 µM] (inactive) | –
O=P(Nc1ccccc1)(Nc1ccccc1)Oc1cccc(Cl)c1 | -28.2% [at 2.29 µM] (inactive) | –
CN1CCN(c2cc(N3CCCC3)c([N+](=O)[O-])cc2F)CC1 | inactive | –
CCCN1CCO[C@@H]2c3cc(O)ccc3OC[C@H]21 | inactive | –
COC(=O)c1c(C)ccc2c(O)c3c(cc12)C(=O)c1c2c(cc(O)c1C3=O)[C@@]1(C)O[C@@](C)(O2)[C@@H](O)[C@H](N(C)C)[C@H]1O | -1.78% [at 11.4 µM] (inactive) | –
Cc1ccc(N(C)C(=O)Oc2cccc3ccc(C)nc23)cc1 | – | 15.8 µM (active)

Compound | activity, negative = inhibition | AC50
Nc1nnnn1CCO | -6.3% [at 11.4 µM] (inactive) | –
CCN(CC)CCn1ncc2c(N)ncnc21 | -6.29% [at 11.4 µM] (inactive) | –
CCCC[N+]12CCC(CC1)C(C(=O)c1cccs1)C2 (configuration not stated) | inactive | –
CC(=O)OC1N=C(c2ccccc2)c2cc(Br)ccc2N(C)C1=O (configuration not stated) | inactive | –
C[C@H](Br)C(=O)N[C@H](CO)C(=O)O | 8.21% [at 11.4 µM] (inactive) | –
CC(C)Oc1cc(-n2c(=S)[nH]c3ccccc3c2=O)c(Cl)cc1Cl | – | 3.16 µM (active)
O=S(=O)(NCCO)c1cc[c]([Sb](=[O])([OH])[OH])cc1 | 9.57% [at 11.4 µM] (inactive) | –
O=[N+]([O-])c1ccc(N2CCNCC2)cc1NCC1CCCO1 (configuration not stated) | inactive | –
[N-]=[N+]=NCC(=O)c1c[nH]c(=O)[nH]c1=O | 17.4% [at 11.4 µM] (inactive) | –
CC[N+](CC)(CCCNC1=CC(=O)C(NCCC[N+](CC)(CC)Cc2ccccc2)=CC1=O)Cc1ccccc1 | inactive | –
CCC/C=C(\CCC)C(NP(=O)(c1ccccc1)c1ccccc1)c1ccccc1 (configuration not stated) | – | 6.31 µM (active)
COc1ccc(C[C@H]2NC[C@H](O)[C@@H]2OC(C)=O)cc1 | inactive | –
COCCCNC(=S)NC1CC2CCCC(C1)N2Cc1cccs1 (configuration not stated) | inactive | –
CCN1CCN(c2ccc(NC(=O)C(C)C)cc2Cl)CC1 | inactive | –
c1ccc2c(c1)Sc1ccccc1N2C[C@H]1CN2CCC1CC2 | -6.51% [at 11.4 µM] (inactive) | –
CC[N@+]1(C)CCC[C@@H](OC(=O)C(O)(c2ccccc2)c2ccccc2)C1 | inactive | –
